Compounds without any hit were thinned out: in the full panel of roughly 83,000, 20% have a hit.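 Note: values are percent growth. 100 is the growth of untreated cells, values between 100 and 0 indicate rising inhibition; between -100 and 0 indicates cell death.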 Unmarked numbers belong to inactive results. Calls of active or inactive are those of the source.

In PubChem BioAssay (NCI) one finds growth data, which are given here for 40 compounds.

This test relates to BT-549 breast. In words: NCI-60 one-dose screen, 48 h (100 = growth as untreated, 0 = no growth, -100 = all killed). Particulars: 10 µM unless noted. How it is done:
Growth inhibition of the BT-549 human tumor cell line is measured as a screen for anti-cancer activity. Cells are grown in 96 well plates and exposed to the test compound for 48 hours. Compounds are tested at a single concentration, which is 10^-5 M for most compounds. The reported endpoint is percent growth (GI% or GIPRCNT), where numbers from 0 - 100% represent growth inhibition, and numbers from -100% - 0 represent cell death. For example, a value of 40 represents 60% growth inhibition. A value of 0 means no net growth occurred over the course of the experiment. A value of -40 indicates 40% of cells at the beginning of the experiment died by the end of the experiment. A value of -100 means all cells are dead at the end of the experiment.
NCI-60 Human Tumor Cell Lines Screen was performed using the standard one-dose NCI protocol, which is described in more detail at https://dtp.cancer.gov/discovery_development/nci-60/default.htm.
Compounds with GIPRCNT values below 10 were considered active. Activity score was based on GIPRCNT using the following formula: […]
Score is 0 for GIPRCNT values of 100 or above, 50 for GIPRCNT values of 0, and 100 for GIPRCNT values of -100.
On to `CSCCC(NC(=O)C(Cl)Cl)C(=O)O` (stereo not given), for which the growth was 102%.

As to `CC1CN(CCO)CC(C)O1` (stereo not given), the growth was 108%.

Consider `C=COC(=O)C(C)(C)C`, for which the growth is 89%.

Consider `CSc1cnc2ccccc2n1`, for which the growth was 94.6%.

Take `OCC1OC(n2ccc3c2ncn2ncnc32)C(O)C1O` (stereo not given): the growth was 23.3%.

On to `C/C=C/C1OCC(CC)C(CCC)O1` (stereo not given), for which the growth is 108%.

Consider `CCCC1OC(c2ccco2)OCC1CC` (stereo not given), for which the growth is 98.3%.

`O=C(O)CC1=CCCCC1`: the growth was 96.1%.

As to `Nc1ccc2c(c1)Cc1cc(N)c(N)cc1-2`, the growth was 104%.

Consider `CC(=O)C1C(=O)C(=O)N(c2ccc(Cl)c(Cl)c2)C1=O` (stereo not given), for which the growth was 97.5%.

Turning to `NC(=O)NCCO`, the growth is 101%.

For `Cc1cc2nc(C)c(C)nc2cc1C`, the growth was 100%.

Consider `Oc1cc2ccccc2c(-c2c(O)c(O)cc3ccccc23)c1O`, for which the growth is 5.13% (active).

With `Clc1ncnc2nc[nH]c12`, the growth was 101%.

`NCC(O)C(O)C(O)C(O)CO` (stereo not given): the growth is 91.3%.

With `CCCCNC(=O)c1ccc(OCC)cc1`, the growth is 99.9%.

Regarding `O=c1cc(Cl)nc2ccccn12`, the growth is 107%.

In the case of `CCN(CC)CCOC(=O)Nc1c(C(C)C)cccc1C(C)C`, the growth is 117%.

Regarding `Cc1ccc(S(=O)(=O)Oc2ccc3sc4c(CO)ccc(NCCN(C)C)c4c(=O)c3c2)cc1`, the growth was -91.2% [100 µM] (active).

As to `ClCC(Cl)C1CCC(Cl)C(Cl)C1` (stereo not given), the growth was 103%.

On to `O=C(c1cccc(C(=O)c2ccc3c4c(cccc24)C(=O)N(c2ccccc2)C3=O)c1)c1ccc2c3c(cccc13)C(=O)N(c1ccccc1)C2=O`, for which the growth was 104%.

Take `N#Cc1ccc(OC(=O)Nc2c(Cl)cc(Cl)cc2Cl)cc1`: the growth is 113%.

As for `COCC(N)=O`, the growth is 93.2%.

Turning to `Cn1c(=O)c2[nH]c(CCCCC(=O)O)nc2n(C)c1=O`, the growth is 106%.

Regarding `C1C[S+]2CC[S+]1CC2`, the growth is 97%.

Turning to `O=C(c1ccccc1O)N1CCCC1`, the growth was 88.9%.

`COc1ccc(Br)c(C=O)c1`: the growth was 76.6%.

With `C=CC(C)(C)n1cc(C2=C(O)C(=O)C(c3cn(C(C)(C)C=C)c4ccccc34)=C(O)C2=O)c2ccccc21`, the growth is 96.3%.

With `CC1(C)C2CCC1(C)C1(C2)OCCS1` (stereo not given), the growth is 88.3%.

For the compound `C=C1C(=O)C2CCC1C2` (stereo not given), the growth was 93%.

`O=C1C=CC(=O)C2=C1CCCC2`: the growth is 91.6%.

`C=CCNC(=S)N/C=C(/C(=O)c1ccccc1)c1ccccc1`: the growth was 98.2%.

As to `C=C(C)[C@@H]1CC[C@]2(CO)CC[C@]3(C)[C@H](CC[C@@H]4[C@@]5(C)CC[C@H](O)C(C)(C)[C@@H]5CC[C@]43C)[C@@H]12`, the growth is 49.3%.

`Cc1ccc(S(N)(=O)=O)cc1Cl`: the growth was 77.9%.

In the case of `CC(C)OCC(CCl)OC(=O)Nc1ccccc1` (stereo not given), the growth was 110%.

Consider `Cn1c2ccccc2c2nnc(NCCCCO)nc21`, for which the growth was 101%.

With `C/C(O)=C(/C=N/C(=S)Nc1ccccc1)C(=O)Nc1ccccc1C`, the growth is 107%.

As to `Nc1ccccc1SC1CC(=O)N(c2ccc(Cl)c(Cl)c2)C1=O` (stereo not given), the growth was 124%.

As to `COC1C(=O)CCC2(CO2)C1(O)C1(C)OC1CCC(C)C` (stereo not given), the growth is 77.4%.

With `COc1cc(OC)c(NC(=O)C(Sc2nc(C)cc(C)c2C#N)c2ccccc2)cc1Cl` (stereo not given), the growth is 81.7%.
